Measurements published in PubChem BioAssay AID463173 (ICCB-Longwood Screening Facility, Harvard Medical School, 2010).
Out of some 52,000 compounds screened, about 4,300 (8.3%) were called active. Shown is part of a subset that was picked to be rich in actives. Unmarked numbers belong to inactive results. Cut-off read from the data, not from the text of the source: active = survival mostly below about 52% (no sharp cut-off); inactive = mostly above about 56%.

test system: DeltatarO mutant; assay: S. aureus survival, RN4220 and DeltatarO strains – OD600, teichoic acid synthesis inhibitors, primary screen (AID 463173); details: S. aureus RN4220 wild type/DeltatarO growth, OD600, 18 h, hits give low values, screened at 18.75 µg/mL (by protocol)

In order of rising survival:
1. CC(C)OCCCN1C(=O)c2[nH]nc(-c3ccccc3O)c2C1c1ccccc1F (stereo unspecified)  46%
2. CC(C)OCCCN1C(=O)c2[nH]nc(-c3ccccc3O)c2C1c1cccc(OCc2ccccc2)c1 (stereo unspecified)  49%
3. COCCNC(=O)c1c(NC(=O)c2cc(=O)c3cc(Cl)ccc3o2)sc2c1CCCC2  49%
4. CCCC(O)c1nc2ccccc2n1CCCCOc1ccc(OC)cc1 (stereo unspecified)  52%
5. COCCCN1C(=O)c2[nH]nc(-c3ccccc3O)c2C1c1ccc(OC)cc1 (stereo unspecified)  53%
6. CCOC(=O)c1c(NC(=O)/C=C/c2ccc(C(C)C)cc2)sc2c1CCC2  56%
7. CCCc1cc(C(=O)Nc2c(C)nn(Cc3ccc(Cl)c(Cl)c3)c2C)no1  56%
8. Nc1ncnc2sc3c(c12)CCCC3  57%
9. O=C(Nc1ccccc1Cl)[C@H](CSCc1ccccc1)N1Cc2ccccc2C1=O  58%
10. Cc1ccnc(NS(=O)(=O)c2ccc(NC(=O)c3nc(SC(C)C)ncc3Cl)cc2)n1  58%
11. CCOC(=O)c1c(NC(=O)c2cc(=O)c3c(C)cc(C)cc3o2)sc(C)c1C  61%
12. COc1ccccc1OCCn1c(COc2cc(C)ccc2C)nc2ccccc21  61%
13. CC(=O)c1ccc(NC(=O)CSc2cn(CC(=O)N3CCCCC3)c3ccccc23)cc1  63%
14. Cc1ccc(OCCn2c(COc3ccc(Cl)cc3)nc3ccccc32)cc1  65%
15. COc1ccccc1OCCn1c(C(C)Oc2ccccc2)nc2ccccc21 (stereo unspecified)  66%
16. Cc1cccc(Oc2ccc(NC(=O)CCC(=O)OCC(=O)c3ccc(Br)cc3)cc2)c1C  68%
17. CC1=C(C(=O)Nc2cccc(F)c2)C2(CCCCCC2)OC1=O  70%
18. COc1ccc(CNC(=O)c2cnc(N3CCOCC3)c3ccccc23)cc1  70%
19. CCn1cc(C(=O)N2CCN(c3ccc(F)cc3)CC2)c(=O)c2cc(S(=O)(=O)N(C)C3CCCCC3)ccc21  73%
20. COc1cccc(CNC(=O)c2nn(C)c3c2CS(=O)(=O)c2ccccc2-3)c1  74%
21. CCOC(=O)c1c(NC(=O)/C=C/c2ccccc2)sc2c1CCCC2  75%
22. COc1ccc2cc(C(=O)NCc3ccc4c(c3)CCN4C(=O)c3ccc(C)cc3)[nH]c2c1  75%
23. COc1ccc(CCC(=O)NCc2ccc3c(c2)CCN3C(=O)c2cccc(C)c2)cc1  76%
24. O=C(NCCc1ccc(Cl)cc1)C(=O)NCC(c1cccs1)S(=O)(=O)c1ccccc1 (stereo unspecified)  77%
25. CCN1CCN(c2c(S(=O)(=O)c3ccc(Cl)cc3)cnc3ccccc23)CC1  77%
26. COc1ccc(C)cc1NC(=O)c1ccc2c(c1)CCN2S(=O)(=O)c1ccc(Cl)cc1  79%
27. COCCCn1c(SCC(=O)N2CC(=O)Nc3ccccc32)nnc1-c1ccoc1C  79%
28. CC1=Nc2cc(C(=O)NCc3ccccc3Cl)ccc2Sc2c(C)ccc(C)c21  79%
29. O=C(NCc1ccc2c(c1)CCN2C(=O)c1ccccc1)c1ccccc1  79%
30. CNC(=O)CSc1ncnc2sc3c(c12)CCCC3  80%
31. CCC1CCCCN1Cc1cn2c(-c3ccc(Br)cc3)nnc2s1 (stereo unspecified)  80%
32. Cc1cccc(C(=O)N2CCc3cc(CNC(=O)c4cc5ccccc5[nH]4)ccc32)c1  81%
33. COc1ccc(OCC(=O)NCc2ccc3c(c2)CCN3C(=O)c2cccc(C)c2)cc1  82%
34. Cc1ccc(C2=NN(CC(=O)NCCCN(CC(C)C)CC(C)C)C(=O)CC2)cc1  83%
35. COc1ccc(OC)c(S(=O)(=O)Nc2cccc(-c3ccc(N4CCCCC4)nn3)c2)c1  83%
36. CCOC(=O)c1[nH]c(C)c(CCC(=O)NC(C)c2ccccc2)c1C (stereo unspecified)  83%
37. CCc1ccccc1NC(=O)c1ccc2c(c1)N(Cc1cc(C)ccc1C)C(=O)c1ccccc1S2(=O)=O  84%
38. Cc1ccc(Cn2c(=O)c3cccnc3n(CC(=O)Nc3cc(Cl)ccc3C)c2=O)cc1  85%
39. Clc1ncnc2sc3c(c12)CCCC3  86%
40. COc1ccc2cc(C(=O)NCc3ccc4c(c3)CCN4C(=O)c3ccc(F)cc3)[nH]c2c1  86%
41. CCCCN(CCCNC(=O)CN1N=C(c2ccccc2)CCC1=O)c1ccccc1  88%
42. CCCCN1C(=O)c2[nH]nc(-c3ccccc3O)c2C1c1ccc(C(C)(C)C)cc1 (stereo unspecified)  88%
43. CCOC(=O)c1ccc2c(c1)N(Cc1ccc(F)cc1Cl)C(=O)c1ccccc1S2(=O)=O  90%
44. O=C(NC12CC3CC(CC(C3)C1)C2)c1cncc(O)c1  90%
45. Cc1cccc(NC(=O)c2sc3nc(N4CCOCC4)c4c(c3c2N)CC(C)(C)OC4)c1  91%
46. CCOc1ccc(C(=O)NCc2ccc3c(c2)CCN3C(=O)c2ccc(Cl)cc2)cc1  91%
47. CCCCN(CCCNC(=O)CN1N=C(c2ccc(C)cc2)CCC1=O)c1ccccc1  92%
48. COC(=O)C(C)n1cnc2sc3c(c2c1=O)CCCC3 (stereo unspecified)  92%
49. CCCOc1cccc(C2c3c(oc4ccc(F)cc4c3=O)C(=O)N2CCc2ccc(OC)cc2)c1 (stereo unspecified)  92%
50. CCOC(=O)CSc1ncnc2sc3c(c12)CCC3  96%
51. C=CCNc1nc(-c2ccccc2)cs1  97%
52. O=C(NCc1ccc2c(c1)CCN2C(=O)c1ccc(F)cc1)c1cc2ccccc2[nH]1  97%
53. Cn1c(=O)n(C)c2cc(/C=N/NC(N)=S)ccc21  98%
54. CCOC(=O)c1c(NC(=O)c2cc(=O)c3ccc(C)cc3o2)sc(C)c1C  100%
55. CCn1cnc2sc3c(c2c1=O)CCCC3  101%
56. COc1cccc(C(=O)CN2C3=NCCN3c3ccccc32)c1  106%
57. Cc1cc(C)c(NC(=O)CCN2C(=O)c3ccccc3Sc3ncccc32)c(C)c1  106%
58. O=c1c2ccccc2nc(-c2ccccc2)n1CCCn1ccnc1  107%
59. CCOC(=O)c1noc2nc(C)n(CC(=O)Nc3cccc(OC)c3)c(=O)c12  108%
60. CCOC(=O)c1c(-c2ccc(C)cc2)csc1NC(=O)c1cc(=O)c2ccc(C)cc2o1  109%
61. CCOc1ccc(/C=C/C(=O)Nc2sc3c(c2C(=O)OC)CCCC3)cc1  110%
62. COCC(=O)Nc1nc(-c2ccccc2)cs1  112%
63. CC(=O)c1cccc(NC(=O)C(CC(C)C)NS(=O)(=O)c2ccc3c(c2)CCN3C(C)=O)c1 (stereo unspecified)  115%
64. CCOC(=O)c1c(-c2ccc(C)cc2)csc1NC(=O)c1cc(=O)c2cc(Cl)ccc2o1  116%
65. CCOC(=O)c1cccc(NC(=O)NCc2ccc3c(c2)CCN3C(=O)c2ccccc2)c1  116%
66. Cc1cccc(OCCn2c(SCC(N)=O)nc3ccccc32)c1  121%
67. CCN(CCCNC(=O)CN1N=C(c2ccc(OC)cc2)CCC1=O)c1cccc(C)c1  123%
68. COc1ccc(-n2nc(C(=O)N3CCN(c4ccccc4OC)CC3)c3c4ccccc4n(C)c3c2=O)cc1Cl  123%
69. O=C(NCc1ccc2c(c1)CCN2C(=O)c1ccccc1)Nc1cccc(C(F)(F)F)c1  123%
70. CCN(CCCNC(=O)CN1N=C(c2ccccc2)CCC1=O)c1cccc(C)c1  124%
71. Cc1ccc(C2=NN(CC(=O)NCCN(CC(C)C)CC(C)C)C(=O)CC2)cc1  131%
72. CCOc1ccc(NC(=O)c2ccc3c(=O)n4c(nc3c2)CCCCC4)cc1  139%
73. CCOC(=O)c1c(NC(=O)/C=C/c2ccc(OCC)cc2)sc2c1CCC2  145%

In the case of `Cc1nc(C)c(-c2csc(NCc3ccccc3)n2)s1`, the survival is reported as 65% (active).
`CCN(CCCNC(=O)CN1N=C(c2ccccc2)CCC1=O)c1ccccc1` was tested, and the survival was -5% (active).
With `Cc1ccc(C2=NN(CC(=O)NCCC(C)C)C(=O)CC2)cc1` the survival was 37% (active).
With `CCN(CCCNC(=O)CN1N=C(c2ccc(C)cc2)CCC1=O)c1ccccc1` the survival was 0% (active).
For `CCOC(=O)c1c(NC(=O)/C=C/c2ccc(OCC)cc2)sc2c1CCCC2`, the survival was 36% (active).
For `CCOC(=O)c1c(NC(=O)/C=C/c2ccc(C)cc2)sc2c1CCCC2`, the survival was 22% (active).
`COCCCN1C(=O)c2[nH]nc(-c3ccccc3O)c2C1c1ccc(OCc2ccccc2)cc1` (stereo unspecified) was tested, and the survival was 8% (active).
`CC(C)OCCCN1C(=O)c2[nH]nc(-c3ccccc3O)c2C1c1ccc(OCc2ccccc2)cc1` (stereo unspecified) was tested, and the survival was 28% (active).
With `CCCCN1C(=O)c2[nH]nc(-c3ccccc3O)c2C1c1ccc(OCc2ccccc2)cc1` (stereo unspecified) the survival was 43% (active).
`CCOC(=O)c1c(NC(=O)c2cc(=O)c3cc(C)cc(C)c3o2)sc(C)c1C` was tested, and the survival was 48% (active).
With `CCOC(=O)c1c(-c2ccc(C)cc2)csc1NC(=O)c1cc(=O)c2cc(C)ccc2o1` the survival was 42% (active).
In the case of `CCC(Sc1ncnc2sc3c(c12)CCCC3)C(=O)OCC(C)C` (stereo unspecified), the survival is reported as -6% (active).
`CCOC(=O)C(CC)Sc1ncnc2sc3c(c12)CCCC3` (stereo unspecified) was tested, and the survival was -7% (active).
For `CCC(Sc1ncnc2sc3c(c12)CCCC3)C(=O)OC(C)C` (stereo unspecified), the survival was -7% (active).
In the case of `O=C(NCc1ccc2c(c1)CCN2C(=O)c1ccccc1)c1cc2ccccc2[nH]1`, the survival is reported as 6% (active).
With `COc1cccc(NC(=O)NCc2ccc3c(c2)CCN3C(=O)c2ccccc2)c1` the survival was 52% (active).
With `COc1ccc2cc(C(=O)NCc3ccc4c(c3)CCN4C(=O)c3ccccc3)[nH]c2c1` the survival was -1% (active).
For `COc1ccc(CC(=O)NCc2ccc3c(c2)CCN3C(=O)c2cccc(C)c2)cc1`, the survival was -4% (active).
With `CCOc1ccc(C(=O)NCc2ccc3c(c2)CCN3C(=O)c2ccccc2)cc1` the survival was -2% (active).
With `COc1cccc(OCc2nc3ccccc3n2CCOc2ccccc2C)c1` the survival was 38% (active).
In the case of `COc1ccc(OCCn2c(C(C)Oc3ccccc3)nc3ccccc32)cc1` (stereo unspecified), the survival is reported as 48% (active).
In the case of `COCc1nc2ccccc2n1CCOc1cccc(C)c1`, the survival is reported as 39% (active).
With `Cc1ccc(OCc2nc3ccccc3n2CCOc2ccc(Cl)cc2)cc1` the survival was 15% (active).
